The campaign covered roughly 2,200 compounds. About 530 (24%) were called active.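 Rule for the calls: active = inhibition above a set limit at one or more concentrations of the dose series; inactive = inhibition under that limit at every dose.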 Only a sample is shown. Measured potencies and affinities stand elsewhere.

This experiment in a line: nmpC-GFP reporter counter-screen in S. Typhimurium, dose response, counter-screen for PhoP regulon inhibitor project, Salmonella Typhimurium, GFP fluorescence (AID 2401).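 Note: S. typhimurium with Mg-insensitive nmpC-GFP reporter grown at 10 µM Mg2+; drop in reporter fluorescence reflects general culture growth inhibition.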 As to conditions: 4 h; series mostly up to 150 µM. (Counterscreens check selectivity or assay interference.)
`NC(=O)N1OCC2COc3ccc4ccccc4c3C21` (stereo unspecified): the compound was called inactive. In the case of `Cc1ccc(NC(=O)COC(=O)C2(c3ccc(Cl)cc3)CCCC2)cc1` it was “inactive”; in that of `COc1ccc(/C=C(\NC(=O)/C=C/c2ccco2)C(=O)NCCc2nc3ccccc3[nH]2)cc1`, “inactive”. With `C=CCOc1ccccc1CNCCCN1CCOCC1`, the compound was classed as inactive. In the case of `FC(F)(F)C1=CC(c2ccc(Br)cc2)=NCCN1` it was “inactive”. Consider `CCCCC(=O)NCCNC(=O)c1cc(OCC(F)(F)F)ccc1OCC(F)(F)F`, for which the call was inactive. Turning to `CCOc1ccc2c(c1)nc(SCC(=O)c1ccc(Br)s1)n2C`, the result was inactive.

On to `Cc1ccc(-c2csc(=S)n2CC(=O)OCC(=O)NCc2ccco2)cc1`, for which the result was inactive. In the case of `CCc1nc(SCC(=O)N2CCCc3ccccc32)c2oc3ccccc3c2n1` it was “inactive”. In the case of `Cc1ccc2c(c1)[nH]c1c(N3CCN(Cc4ccccc4)CC3)ncnc12` it was “inactive”; in that of `O=C(CCCOc1ccccc1)N1CCCc2ccccc21`, “inactive”; in that of `O=C(CN1CCN(Cc2ccccc2)CC1)c1c[nH]c2ccccc12`, “inactive”. In the case of `C/C(Nc1ccc(F)cc1)=C(/C#N)C(N)=O` it was “inactive”; in that of `CN(C)c1ccc(/C=N/c2cc(-c3ccccc3)nn2-c2ccccc2)cc1`, “inactive”. In the case of `CCC(CC)C(=O)NCCc1ccc(OC)cc1`, the outcome was inactive. As to `CCOc1c(Br)cc(CNCc2cccs2)cc1OC`, the call was inactive. In the case of `S=C(NCc1ccncc1)Nc1ccc(Cl)c(Cl)c1` it was “inactive”; in that of `O=C(NC(NC(=S)Nc1ccc(Cl)c(Cl)c1)C(Cl)(Cl)Cl)c1ccco1` (stereo unspecified), “inactive”; in that of `Cc1ccsc1/C=N/NC(=O)Cn1cnc2ccccc21`, “inactive”.

For `Cc1cc(NC(=O)c2ccccc2-c2ccccc2)ccc1Br`, the compound was called inactive. As for `CC1=CC2=NC(=O)/C(=C\c3cc(C)n(-c4ccc(F)cc4)c3C)C(=N)N2O1`, the compound was called inactive. For `CC(=O)NCCOc1c(C)cc(S(N)(=O)=O)cc1C`, the call was inactive. As to `O=C(NCCc1ccc(Cl)cc1)/C(=C/c1cccnc1)NC(=O)c1ccccc1`, the outcome was inactive. Consider `Cc1ccc(S(=O)(=O)N2CCC(C(N)=O)CC2)c(C)c1C`, for which the compound was classed as inactive. In the case of `Cc1nc([N+](=O)[O-])c(Br)n1CC(=O)c1ccccc1` it was “inactive”. For `CC(=O)Nc1ccc(-n2nnnc2SCC(=O)Nc2cccc(NC(=O)c3ccco3)c2)cc1`, the compound was called inactive.

For `COc1ccc(C(=O)Nc2cc(C)ccc2NC(=O)COc2ccccc2)cc1`, the result was inactive.

In the case of `C=CCn1c(SCC(=O)Nc2nnc(CC)s2)nnc1-c1cccnc1`, the call was inactive. Consider `Cc1ccc(C(=O)NCC(=O)NCC(=O)OCC(=O)c2ccc([N+](=O)[O-])cc2)cc1`, for which the outcome was inactive.

Turning to `CCc1ccccc1NC(=O)c1nnn(CC(=O)Nc2cccc(C)c2C)c1N`, the compound was called inactive. In the case of `CC1CC(C)CN(CCCSc2ccccc2)C1` (stereo unspecified) it was “inactive”.
